Source: PubChem
DSG3 Ab inh: inhibitors of pemphigus antibody binding to human desmoglein-3; P32926; DSG3-coupled beads, scFv-anti-DSG3-GFP binding, flow cytometry; hits give low values; binding (percent of control), % at 10 µM; hit rate 0.48% among 310,000; AID 588358;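 active means binding more than 3 SD below its plate's average and above zero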;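 further: hits lower antibody fragment binding to DSG3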
pPAFAH inh: pPAFAH (human) enzyme inhibition. Q13093. recombinant pPAFAH, FP-rhodamine probe fluorescence polarization. inhibition, % at 3.39 µM. hit rate 1.5% among 330,000. AID 463082;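 active means inhibition above the mean inhibition across the screen plus 3 SD, cut at about 25% in these data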;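 further: inhibitors block binding of the rhodamine activity-based probe so polarization drops; 0% = enzyme with DMSO and 100% = wells lacking pPAFAH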
PAFAH1B3 inh: inhibitors of human PAFAH1B3. Q15102. recombinant PAFAH1B3, FP-rhodamine probe, fluorescence polarization. inhibition, % at 3.39 µM. hit rate 0.28% among 340,000;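 active means inhibition above the screen-wide average of all tested compounds plus 3 SD, cut at about 25% in these data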;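 further: 0% = enzyme with DMSO only and 100% = wells lacking PAFAH1B3 protein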
Target sequence (Q15102 whole entry, looked up): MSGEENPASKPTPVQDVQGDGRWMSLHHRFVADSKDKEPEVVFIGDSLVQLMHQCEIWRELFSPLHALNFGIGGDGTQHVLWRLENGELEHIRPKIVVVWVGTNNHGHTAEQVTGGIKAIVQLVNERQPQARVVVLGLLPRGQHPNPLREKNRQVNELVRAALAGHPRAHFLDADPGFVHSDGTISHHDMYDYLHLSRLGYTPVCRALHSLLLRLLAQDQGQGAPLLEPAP
PAFAH1B2 inh: PAFAH1B2 (human) inhibition | inhibition, % at 3.39 µM | recombinant PAFAH1B2, FP-rhodamine activity probe, fluorescence polarization | hit rate 1.2% among 340,000 | AID 492953;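 active means inhibition above the mean of all tested compounds plus 3 SD, cut at about 24% in these data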;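 further: 0% = enzyme with DMSO and 100% = wells lacking PAFAH1B2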
Target sequence (P68402 whole entry, looked up): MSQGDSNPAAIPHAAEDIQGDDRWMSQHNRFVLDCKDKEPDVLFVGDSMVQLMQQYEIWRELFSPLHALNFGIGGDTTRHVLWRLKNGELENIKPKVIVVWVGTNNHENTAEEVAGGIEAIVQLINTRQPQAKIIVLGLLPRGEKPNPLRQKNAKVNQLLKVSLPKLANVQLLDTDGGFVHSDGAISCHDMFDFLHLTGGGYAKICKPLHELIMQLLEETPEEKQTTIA
PAFAH2 inh: inhibitors of human PAFAH2 | inhibition, % at 3.39 µM | AID 492956 | recombinant PAFAH2, FP-rhodamine activity probe, fluorescence polarization | hit rate 0.99% among 340,000;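 active means inhibition above the mean over all tested compounds plus 3 SD, cut at about 30% in these data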;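 further: inhibitors block probe labeling of enzyme so polarization drops; 0% = enzyme with DMSO and 100% = wells lacking PAFAH2 protein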
PfM18AAP inh: blocks P. falciparum M18 aspartyl aminopeptidase; recombinant PfM18AAP, H-Glu-NHMec fluorogenic cleavage; inhibition, % at 7.35 µM; hit rate 1.2% among 290,000;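 active means inhibition above the campaign mean inhibition over all tested compounds plus 3 SD, cut at about 28% in these data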;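 further: 0% = plate median of test compound wells and 100% = 2 mM ZnCl2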
PAFAH2 FP conf: PAFAH2 (human) inhibition, confirmed | shares compounds with PAFAH2 inh | recombinant PAFAH2, FP-rhodamine activity probe, fluorescence polarization | inhibition, % at 3.39 µM | hit rate 65% among 2,300 | AID 493030;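 active means mean inhibition over three repeats above a set limit taken from the earlier primary screen, cut at about 30% in these data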;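 further: inhibitor blocks binding of rhodamine activity probe so polarization falls; 0% = enzyme with DMSO and 100% = wells lacking PAFAH2 protein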
PAFAH1B3 confirm: confirmation of human PAFAH1B3 inhibitors. shares compounds with PAFAH1B3 inh. recombinant PAFAH1B3, FP-Rh activity-based probe, fluorescence polarization. inhibition, % at 3.39 µM. hit rate 30% among 390. AID 493032;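 active means average inhibition over triplicate runs above the hit cutoff set in the earlier primary screen, cut at about 25% in these data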;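 further: 0% = enzyme with DMSO and 100% = wells lacking PAFAH1B3 protein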
Starred values were filed as active, the others as inactive; ? = inconclusive; . = not tested or not shown. The list is not random: actives were taken first. Their share in the collection is about 3.8%.

SMILES	DSG3 Ab inh	pPAFAH inh	PAFAH1B3 inh	PAFAH1B2 inh	PAFAH2 inh	PfM18AAP inh	PAFAH2 FP conf	others
COc1ccc(C(=O)OCC2CC(c3ccccc3)N(C)O2)cc1 (configuration not stated)	106	11	13	3	56*	0	45*
Cc1cccc(C(=O)OCC(=O)NC(C)CCc2ccccc2)c1 (configuration not stated)	107	7	3	0	46*	-14	31*
Cc1ccc(S(=O)(=O)N2CCCCC2)cc1NC(=O)COC(=O)c1ccc(=O)[nH]c1	?	3	6	-4	56*	.	52*
CCN(CC)C(=O)Cn1cc(C(=O)C(=O)N2CC=C(c3ccccc3)CC2)c2ccccc21	105	1	1	0	3	2	.
Cc1cccc(C(=O)NCC(=O)OCC(=O)NC2CCCCC2)c1	93	5	5	2	57*	.	41*
N#Cc1ccccc1NC(=O)COC(=O)c1cccs1	114	4	-2	5	84*	.	63*
COc1cccc2sc(Nc3nnc(-c4ccc(F)cc4)o3)nc12	102	18	15	11	65*	3	20
O=c1oc(-c2ccc([N+](=O)[O-])cc2)nc2ccccc12	95	4	3	-5	74*	-15	82*
CCN(CC)S(=O)(=O)c1ccc2c(c1)nc(CCC(=O)OCC(=O)Nc1cc(OC)cc(OC)c1)n2C	102	10	2	3	52*	1	36*
Cc1cc(C(=O)NCc2cccs2)ccc1[N+](=O)[O-]	96	5	-4	5	2	-1	.
O=C(COC(=O)/C=C/c1ccccc1)Nc1cc(C(F)(F)F)ccc1N1CCOCC1	94	4	4	-1	56*	-4	57*
CC(=O)N(c1ccccc1C)C1CCCC1	96	2	4	8	-4	-2	.
COc1ccc(C2/C(=C(/O)c3ccc4c(c3)CC(C)O4)C(=O)C(=O)N2CCN2CCOCC2)cc1 (configuration not stated)	107	5	2	1	2	9	.
CC(=O)N1CCOc2ccc(S(=O)(=O)NCCc3ccccc3)cc21	112	5	3	7	3	-3	.
COc1cc(NC(=O)C2CC(c3ccccc3O)=NO2)cc(OC)c1OC (configuration not stated)	99	.	.	.	.	.	.
Cc1ccc(S(=O)(=O)N(C)C)cc1NC(=O)C(C)OC(=O)c1cc[n+]([O-])cc1 (configuration not stated)	101	5	11	2	1	.	.
CNC[C@@H]1OCc2cnnn2CCCC(=O)N([C@H](C)CO)C[C@H]1C	115	.	.	.	.	.	.
CC(C)=CC(=O)OCC(=O)Nc1ccccc1Cl	109	8	5	6	51*	-4	40*
O=C(CCC1CCCCC1)NC1CCCCC1	.	3	4	6	1	.	.
Clc1ccc(N=C2SCC3CCCCN23)cc1 (configuration not stated)	.	1	-4	1	5	-5	.
CC1C(=O)N(Cc2cn(CCC3OCCO3)nn2)CCS(=O)(=O)N1Cc1ccc(-c2ccc(Cl)c(Cl)c2)cc1 (configuration not stated)	107	.	.	.	.	.	.
CN(Cc1ccc(F)cc1)S(=O)(=O)c1ccc2[nH]c(=O)[nH]c2c1	100	.	.	.	.	.	.
O=C(COC(=O)CC1CC2CCC1C2)NCc1ccccc1 (configuration not stated)	94	22	14	13	46*	.	29
CCCCn1c(N)c(N(CC(C)C)C(=O)CC(NC(=O)c2ccccc2Cl)c2ccccc2)c(=O)[nH]c1=O (configuration not stated)	101	.	.	.	.	.	.
Cc1ccc(S(=O)(=O)Oc2ccccc2-c2ccccc2)cc1	103	.	5	14	-1	.	.
SMILES	DSG3 Ab inh	pPAFAH inh	PAFAH1B3 inh	PAFAH1B2 inh	PAFAH2 inh	PfM18AAP inh	PAFAH2 FP conf	others
Oc1oc(-c2ccccc2)nc1C=NCc1ccncc1	107	15	8	1	52*	8	37*
Cc1nc(S/C(=C\c2ccc(OCc3ccccc3Cl)cc2)C(=O)O)n[nH]1	.	19	7	17	27	-2	.
CCc1ccc(S(=O)(=O)Nc2cc(SCC(=O)O)c(O)c3ccccc23)cc1	84	9	28*	18	22	-18	.	PAFAH1B3 confirm=10
COc1cc(NCCCC(C)N)c2ncccc2c1 (configuration not stated)	107	.	53*	18	24	22	.	PAFAH1B3 confirm=7
COc1ccc(N(/N=C2\Sc3ccccc3C2=O)C(C)=O)cc1	83	.	54*	22	19	2	.	PAFAH1B3 confirm=60*
O=C(Nc1ccc(C(F)(F)F)cc1[N+](=O)[O-])O[C@H]1[C@H](Cc2ccccc2)NS(=O)(=O)[C@H]2C[C@@H]3C=C[C@]12O3	96	0	16	2	1	.	.
CN(C)C(=O)CCc1ccc2c3c([nH]c2c1)[C@]1(C)[C@@H](C(=O)N2CCCCC2)C[C@H](CC(=O)NCCN2CCOCC2)C(=O)N1CC3	105	-6	8	-1	1	.	.
COc1cccc(/C=C/C(=O)OCC(=O)Nc2cccc(S(=O)(=O)N(C)C)c2)c1	101	6	11	2	69*	-4	60*
CCc1ccc(CN(C)Cc2nc(COc3ccccc3)no2)nc1	89	10	8	0	30*	3	13
CN(C)c1ccc(C(=O)OCC(=O)c2ccc[nH]2)cc1	137	7	2	2	68*	.	68*
Cc1cc(O)c(/C=N/OCc2ccc(Cl)cc2Cl)c(=O)o1	98	2	-1	17	85*	0	77*
CN(Cc1ccccn1)C(=O)c1cc(COc2ccc(F)c(F)c2)on1	97	.	.	.	.	.	.
O=C(COC(=O)c1cccc(S(=O)(=O)N2CCOCC2)c1)Nc1ccc2c(c1)OCO2	94	12	6	2	66*	4	38*
CCN(CC)C(=O)C1=C(C)N(Cc2ccc(C(C)(C)C)cc2)C(=O)C(CC(=O)NCC2CCCCC2)C1 (configuration not stated)	111	.	.	.	.	.	.
COc1ccccc1CNC(=O)CCc1nnc2ccc(NCCCN3CCCC3=O)nn12	.	0	1	0	3	-3	.
